From article PMC4336329 (PLoS ONE, 2015)
Screen size: about 310,000 compounds; about 14,000 (4.5%) showed an effect of 50% or more. The effect is printed as a negative number. The sample as a whole holds a higher share of strong results than the screen did.

These compounds were tested against human ether-à-go-go-related gene (hERG) potassium channel (human, UniProt Q12809) (assay: primary screen, population patch clamp on CHO cells stably expressing hERG; higher = less effect of the substance).
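Note: peak tail current of the secondary pulse compared with the same well before compound.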

Sequence of human ether-à-go-go-related gene (hERG) potassium channel (Q12809 whole entry, looked up): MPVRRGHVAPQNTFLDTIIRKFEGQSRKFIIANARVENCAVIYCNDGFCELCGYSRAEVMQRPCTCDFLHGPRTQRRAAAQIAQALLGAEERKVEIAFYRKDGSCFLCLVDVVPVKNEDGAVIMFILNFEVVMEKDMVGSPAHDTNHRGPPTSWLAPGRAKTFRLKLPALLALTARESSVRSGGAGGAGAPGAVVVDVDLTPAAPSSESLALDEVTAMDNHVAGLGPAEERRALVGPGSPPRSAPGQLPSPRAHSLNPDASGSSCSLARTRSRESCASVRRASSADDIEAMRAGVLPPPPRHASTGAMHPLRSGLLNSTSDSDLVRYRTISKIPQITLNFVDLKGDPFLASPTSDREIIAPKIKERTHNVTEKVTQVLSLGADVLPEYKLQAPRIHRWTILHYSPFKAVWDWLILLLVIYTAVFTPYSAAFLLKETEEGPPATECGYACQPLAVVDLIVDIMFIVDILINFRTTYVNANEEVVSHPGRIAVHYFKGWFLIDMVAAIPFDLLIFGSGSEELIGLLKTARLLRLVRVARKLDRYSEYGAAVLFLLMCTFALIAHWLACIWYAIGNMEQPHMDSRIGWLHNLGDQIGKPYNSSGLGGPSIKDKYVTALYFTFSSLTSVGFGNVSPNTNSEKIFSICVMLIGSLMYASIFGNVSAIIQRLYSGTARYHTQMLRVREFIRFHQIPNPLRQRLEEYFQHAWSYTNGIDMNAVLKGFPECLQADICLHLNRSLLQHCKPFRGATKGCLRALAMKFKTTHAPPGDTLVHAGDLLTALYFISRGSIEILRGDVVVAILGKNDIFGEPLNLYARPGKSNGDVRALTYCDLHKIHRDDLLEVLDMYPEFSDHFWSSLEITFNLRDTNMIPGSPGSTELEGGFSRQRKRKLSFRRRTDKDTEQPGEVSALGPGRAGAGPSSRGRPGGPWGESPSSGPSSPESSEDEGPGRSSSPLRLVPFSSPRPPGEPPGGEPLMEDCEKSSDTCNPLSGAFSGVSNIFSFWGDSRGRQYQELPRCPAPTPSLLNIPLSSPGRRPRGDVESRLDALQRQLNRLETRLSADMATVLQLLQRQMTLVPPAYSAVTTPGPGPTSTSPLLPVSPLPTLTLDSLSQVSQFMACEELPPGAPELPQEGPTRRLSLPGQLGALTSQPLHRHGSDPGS

SMILES | hERG current change (%, negative = inhibition) at 10uM [%]
COc1ccc(NC(=O)C(=O)N/N=C\c2ccc(CNC(=O)C(=O)Nc3ccc(C)c(C)c3)o2)c(OC)c1 | 9.12
CCOc1ccc(CNS(=O)(=O)c2c(C)nc3sccn3c2=O)cc1OC | -66.1
COc1ccc(S(=O)(=O)NCCc2cn3nc(C)c(C)nc3n2)cc1F | 3.38
CSCC(=O)N1CCC(n2nccc2NC(=O)CCCc2ccccc2)CC1 | -17.6
Nc1c(-c2ccccc2Cl)cnn1-c1cccc([N+](=O)[O-])c1 | -49.4
COC(=O)CSc1nnc(-c2ccoc2C)n1-c1ccc(OC)cc1 | -18.3
CN(CC(=O)Nc1ccc(OC(F)(F)F)cc1)C1CCCCC1.Cl | -61.6
Cc1cccc(NC(=S)NCc2ccc3c(c2)cc(C)n3C)c1C | -9.2
O=C(Cc1cn(Cc2cccc(Cl)c2)c2ccccc12)N1CCCCCC1 | -4.89
O=C1NC(=S)S/C1=C/c1ccc(Oc2cnccn2)cc1 | 20
O=C(c1ccncc1)N1c2ccccc2Sc2ccccc21 | 18.2
COc1ccc(S(=O)(=O)N2CCCC2C(=O)NCc2ccccc2Cl)cc1 (stereo not shown) | -12.4
COc1ccc(Cn2c(C)nnc2-c2cnn(C)c2N)cc1 | 14.8
Cc1oc2ccc(O)c(CN(C)C)c2c1C(=O)c1ccccc1 | -42.4
O=C(NCC1(N2CCCCC2)CCCCC1)c1ccc(NS(=O)(=O)c2ccc(F)cc2)cc1 | -42.9
CCc1[nH]c(=S)c(C#N)c(-c2ccccc2)c1C(=O)OC | 25.5

SMILES | hERG current change (%, negative = inhibition) at 10uM [%]
CC(=O)N1CCc2cc(S(=O)(=O)NC(Cc3ccccc3)C(=O)Nc3cc(C)ccn3)ccc21 (stereo not shown) | 1.38
CNC(=O)c1c(NC(=O)c2ccc(S(=O)(=O)N3CCCCC3)cc2)sc2c1CCN(C(C)C)C2 | -65.8
Cn1cnnc1SCCCN1C(=O)c2cccc3cccc(c23)C1=O | -30.6
CCOC(=O)SC1=N/C(=C\c2ccc(N(C)C)cc2)C(=O)S1 | 14.9
Cc1ccc(S(=O)(=O)N2CCCC(c3nnc4n3-c3ccccc3SC4)C2)cc1 (stereo not shown) | -92.8
CCOCCCN=Cc1c(O)n(Cc2ccccc2)c(=O)[nH]c1=O | -4.85
COc1ccc(CNC(=O)C/C(C)=N/NC(=O)COc2ccc(Br)cc2)cc1 | -33.3
CCn1c(SC(C)C)nnc1C1CCN(S(=O)(=O)c2ccc(OC)cc2)CC1 | -20.6
CC(C)C[C@@H](N)c1nnc(SCC(=O)c2ccc(Cl)cc2)o1.Cl | -37.1
CC(C)(C)c1ccc(C(=O)Nc2ccc(O)c3c(=O)cc(-c4ccccc4Cl)oc23)cc1 | -3.26
COc1ccc(C(=O)Nc2ccc(Br)cn2)cc1S(=O)(=O)N1CCOCC1 | -57.9
O=C(NS(=O)(=O)Nc1ccccn1)c1c[nH]c2ccccc12 | 15.4
Cn1cc(CN2CCC(C(O)c3cccs3)CC2)c(-c2cccc(Cl)c2)n1 (stereo not shown) | -57
CC1Cc2ccccc2N1C(=O)c1cc2sccc2n1Cc1ccccc1 (stereo not shown) | 7.64
CCOc1ccc(CCNC(=O)c2ccc(CS(=O)Cc3ccccc3Cl)o2)cc1 (stereo not shown) | -19
